PubChem BioAssay AID652057 (Broad Institute, 2013)
Among all 1,400 compounds or so, about 1,000 (71%) were called active. No rule for the calls is given here. The set was probably picked from earlier hits. These entries were drawn from the full list. Entries with a potency or affinity are not part of this list.

Assay: inhibitors of HIV Env-driven cell fusion, dose response, cherry-pick (AID 652057)
Conditions: HeLa-JRFL Env/CEM21 cell fusion, luciferase; series mostly up to 35 µM; activity change, negative = inhibition: at the top concentration

Activity change, negative = inhibition, inactive:
Cc1nn(C)c(C)c1CN(C)S(=O)(=O)c1ccc2ccccc2c1 -19.4%
O=C(C[C@H]1C[C@H]2c3cc(NC(=O)NC4CCCC4)ccc3O[C@H]2[C@@H](CO)O1)NC1CCCCC1 4.98% [at 30 µM]
COc1ccccc1S(=O)(=O)n1cc(Cc2ccccc2)c(N)n1 0.466%
COc1ccc(S(=O)(=O)N[C@@H]2CC[C@@H](CC(=O)NCCc3ccncc3)O[C@@H]2CO)cc1 -7.73%
O=C(NCC[C@@H]1CC[C@@H](NS(=O)(=O)c2ccccc2F)[C@@H](CO)O1)c1ccc(F)cc1 23.2%
CC1CN(S(=O)(=O)c2cc(C(=O)NCCC3=CCCCC3)ccc2Cl)CC(C)O1 (configuration not stated) -19.3% [at 16 µM]
O=C(Nc1ccc(F)cc1)Nc1ccc2c(c1)[C@H]1C[C@@H](CC(=O)N3CCCCC3)O[C@H](CO)[C@H]1O2 23.7%
CO[C@@H]1CN(C)C(=O)c2cc(NC(=O)Nc3ccc(Cl)cc3)ccc2OC[C@H](C)N(C)C[C@H]1C -23%
CCOc1ccccc1C(=O)NCC(=O)NNC(=O)CN(C)S(=O)(=O)c1ccc(Cl)cc1 -16.5%
COc1cccc(S(=O)(=O)N[C@H]2CC[C@H](CC(=O)NCc3ccncc3)O[C@@H]2CO)c1 2.5%
CCOC(=O)CN1CCCc2nc(C)c(C)cc21 8.7%
C[C@@H]1CN([C@@H](C)CO)S(=O)(=O)c2ccc(-c3ccccc3)cc2O[C@H]1CN(C)S(C)(=O)=O -12.1%
CO[C@H]1CN(C)C(=O)c2cc(NC(=O)c3ccc(F)cc3)ccc2OC[C@H](C)N(C(=O)CN(C)C)C[C@@H]1C 16.8%
CC(CCc1ccco1)NC(=O)CCc1nnc2ccc(NCc3ccccc3Cl)nn12 (configuration not stated) 19.2%
C[C@@H]1CN([C@@H](C)CO)C(=O)Cc2cc(NC(=O)NC3CCCCC3)ccc2O[C@@H]1CN(C)S(=O)(=O)c1ccc(Cl)cc1 17.7% [at 16 µM]
CC1CCCC(C)N1CCCNC(=O)c1nn(C)c2c1CSc1ccccc1-2 (configuration not stated) 49.2%
CCOc1ccc(NC2c3ccccc3C(=O)N2Cc2ccco2)cc1 (configuration not stated) 4.3%
Cn1c(=O)oc2cc(S(=O)(=O)NCc3ccncc3)ccc21 -2.17%
O=C(C[C@@H]1C[C@H]2c3cc(NC(=O)C4CCOCC4)ccc3O[C@H]2[C@H](CO)O1)NCc1ccccc1F 23.4%
CC(C)NC(=O)Nc1ccc2c(c1)C(=O)N([C@@H](C)CO)C[C@H](C)[C@H](CN(C)C(=O)Nc1ccc(F)cc1)O2 -14.9%
Cc1noc(C)c1NC(=O)N(C)C[C@H]1OCCCC[C@H](C)Oc2ccc(NC(=O)c3ccccc3)cc2C(=O)N([C@H](C)CO)C[C@@H]1C 24.3%
COc1ccc(S(=O)(=O)n2ccc(-c3ccc(OCCN(C)c4ccccn4)cc3)n2)cc1 -11.7%
COc1ccccc1OCC(=O)c1[nH]c(C)c(C(C)=O)c1C -2.71%
O=C(c1ccccc1)N1CCC(c2nc(-c3ccc(S(=O)(=O)NCC4CCCO4)cc3)no2)CC1 (configuration not stated) -19.1%
C[C@@H]1CN([C@H](C)CO)C(=O)c2c(c3ccccc3n2C)-c2ccccc2CO[C@@H]1CN(C)S(=O)(=O)c1cccc(F)c1 247% [at 18 µM]
C[C@@H]1CN([C@@H](C)CO)C(=O)c2cccc(NC(=O)c3ccc(-c4nccs4)cc3)c2O[C@H]1CN(C)CC1CC1 -19.5%
CCn1ncc(C2=NOC(C(=O)Nc3ccc(C)cc3)C2)c1C (configuration not stated) -4.06%
C[C@H]1CN([C@@H](C)CO)C(=O)Cc2cc(N(C)C)ccc2O[C@H]1CN(C)CC1CC1 -11.9%
Cc1ccc2c(c1)C(=C(C#N)C#N)CCN2 -11.9%
O=C(Nc1ccc(N2CCN(C(=O)c3ccccc3)CC2)c(Cl)c1)c1cccnc1 -1.86% [at 16 µM]
CCCNC(=O)C[C@@H]1C[C@@H]2c3cc(NC(=O)Cc4ccncc4)ccc3O[C@@H]2[C@@H](CO)O1 13.7% [at 30 µM]
C[C@H](CO)N1C[C@H](C)[C@@H](CN(C)C(=O)NC2CCCCC2)Oc2c(cccc2N(C)C)C1=O -0.366%
CCCNC(=O)C[C@@H]1C[C@H]2c3cc(NC(=O)c4cccnc4)ccc3O[C@H]2[C@H](CO)O1 51.2%
C[C@@H]1CCCCO[C@H](CN(C)C)[C@H](C)CN([C@@H](C)CO)C(=O)c2cc(NS(=O)(=O)c3cn(C)cn3)ccc2O1 31.6%
C[C@@H]1CN([C@@H](C)CO)C(=O)c2cc(NC(=O)c3ccccc3)ccc2O[C@@H](C)CCCCO[C@H]1CN(C)Cc1ccc(C(=O)O)cc1 -13.2%
COc1ccc(CN(C)C[C@@H]2Oc3ccc(NC(=O)Nc4ccc(OC)cc4)cc3C(=O)N([C@H](C)CO)C[C@@H]2C)cc1 -26%
CNC[C@H]1Oc2c(NC(=O)Nc3ccc(C(F)(F)F)cc3)cccc2C(=O)N([C@@H](C)CO)C[C@H]1C 63.2%
O=C(N[C@@H]1CC[C@H](CCNS(=O)(=O)c2ccc(F)cc2)O[C@@H]1CO)C1CC1 1.98%
CC(C)CNS(=O)(=O)c1ccc(CCC(=O)N2CCN(Cc3ccc4c(c3)OCO4)CC2)cc1 -33.2%
O=C(COC(=O)c1cc(S(=O)(=O)N2CCOCC2)ccc1O)NCc1ccc2c(c1)OCO2 -22%
C[C@H]1NC(=O)[C@@]2(C)[C@H](c3ccccc3)[C@H]3COc4ccccc4[C@@H]3N2C1=O -5.75%
COCC(=O)N1C[C@@H](C)[C@H](OC)CN(C)C(=O)c2ccc(NC(=O)c3ccc(OC)cc3)cc2OC[C@@H]1C 0.438%
Nc1c(S(=O)(=O)c2ccccc2)cnc2c(-c3ccc(F)cc3)cnn12 167%
Cc1cc(Cl)ccc1OCC(=O)NNC(=O)C1CSC2(C)CCC(=O)N12 (configuration not stated) -4.03%
O=C(Nc1cccc(F)c1)c1cc(S(=O)(=O)N2CCC(C(=O)O)CC2)ccc1F 9.32%
Nc1ncn([C@H]2C[C@H](O)[C@@H](CO)O2)c(=O)n1 12.8%
Nc1nc2c(ncn2[C@@H]2O[C@H](C(=O)NCC(c3ccccc3)c3ccccc3)[C@@H](O)[C@H]2O)c(=O)[nH]1 -7.59%
CCc1cc2c(NCc3ccco3)ncnc2s1 -10.4%
N#C[C@H]1[C@@H](c2ccccc2/C=C/c2ccccc2)[C@@H](CO)N1S(=O)(=O)c1cccc(F)c1 -24%
O=C(Nc1ccc(CN2CCS(=O)(=O)CC2)cc1)c1ccc(C(F)(F)F)cc1 -17.9%
Cc1ccc(-n2nnnc2-c2cnn(-c3ccc(F)cc3)c2C(F)(F)F)cc1 -20.2%
Cn1c(SCc2nc(-c3ccc(Cl)cc3)no2)nnc1-c1cccs1 -26.3%
Cc1cccc(C)c1NC(=O)CCCSc1nnc(-c2ccc(Cl)cc2)n1-c1ccccc1 -36.5%
COc1ccc(-c2c(C)nn3c(C(F)(F)F)cc(C)nc23)cc1 -9.71%
O=C(CN1CCN(Cc2ccc(Cl)cc2)C1=O)NCCCN1CCN(c2ccc(F)cc2)CC1 -19.3%
C[C@H]1CN([C@@H](C)CO)C(=O)c2cccc(NC(=O)C3CCCCC3)c2O[C@H]1CN(C)S(C)(=O)=O 12.7%
COCC(=O)N(C)C[C@H]1Oc2ncc(Br)cc2C(=O)N([C@H](C)CO)C[C@H]1C 2.66%
CCCNC(=O)N1[C@H](C#N)[C@H](c2ccc(-c3ccc(C(=O)N(C)C)cc3)cc2)[C@@H]1CO -34.4%
N#C[C@@H]1[C@H](c2ccc(-c3cccc(F)c3)cc2)[C@H](CO)N1C(=O)c1cccnc1 -19.2%
COc1ccccc1C#Cc1ccc([C@H]2[C@H](C#N)N(C(=O)C3CCCC3)[C@H]2CO)cc1 -0.57%
CCCNC(=O)N1[C@H](C#N)[C@H](c2ccc(-c3cccc(OC)c3)cc2)[C@@H]1CO -9.82%
O=S(=O)(NCC[C@H]1CC[C@H](NS(=O)(=O)c2ccccc2Cl)[C@H](CO)O1)c1ccc(Cl)cc1 12.1% [at 30 µM]
O=S(=O)(NCC[C@@H]1CC[C@@H](NS(=O)(=O)c2ccccc2Cl)[C@H](CO)O1)c1ccc(Cl)cc1 15.1%
COc1ccc(-c2nn(C)c(=O)c3ccccc23)cc1NC(=O)COc1ccccc1 12.3%
COc1ccc(OCC(=O)Nc2cc(-c3nn(C)c(=O)c4ccccc34)ccc2OC)cc1 -17.9%
COc1ccc(NS(=O)(=O)c2ccc3c(c2)OCCO3)cc1OC -3.46%
COc1ccc(N2CCn3c2nc2c3c(=O)n(CCCc3ccccc3)c(=O)n2C)c(OC)c1 15% [at 16 µM]
CCOC(=O)C(C)Oc1cccc2c(=O)n(CC(=O)NCCc3ccc(OC)c(OC)c3)ccc12 (configuration not stated) 17.4%
O=C(CCN1CCCCC1)N[C@H]1CC[C@H](CCn2cc(-c3ccccc3)nn2)O[C@@H]1CO 8.36%
O=C(Cc1ccncc1)N[C@H]1CC[C@@H](CCn2cc(-c3ccccc3F)nn2)O[C@@H]1CO 12.9%
O=C(CCN1CCCCC1)N[C@@H]1CC[C@@H](CCn2cc(-c3ccccc3)nn2)O[C@@H]1CO 8.65%
COc1ccc(-c2cn(CC[C@H]3CC[C@H](NS(=O)(=O)c4ccccc4C)[C@H](CO)O3)nn2)cc1 -1.92%
Cc1ccc(C2CC(=O)c3cnc(N4CCc5ccccc5C4)nc3C2)cc1 (configuration not stated) -20.6%
COc1ccccc1N/C(N)=N/c1nc(CSc2ccc(C)cc2)cc(=O)[nH]1 -12.1%
COc1ccc(NC(=O)C2(C)CCN2Cc2ccccc2OC(F)F)cc1OC (configuration not stated) -7.99%
CCCc1cc(C(=O)NCc2ccc(OC)cc2)no1 10.3%
CCCCCCCCCCn1c2c(c(=N)c3c1CCC3)CCC2 94.2% [at 16 µM]
C[C@@H]1CN([C@@H](C)CO)C(=O)c2cc(NC(=O)c3ccncc3)ccc2O[C@@H]1CN(C)Cc1ccncc1 -15.1%
C[C@H](CO)N1C[C@H](C)[C@H](CN(C)Cc2ccccc2)Oc2c(NC(=O)Nc3ccc4c(c3)OCO4)cccc2C1=O 87%
C[C@H](CO)N1C[C@H](C)[C@@H](CN(C)CC2CC2)Oc2ccc(NS(C)(=O)=O)cc2CC1=O 14.9%
C[C@@H]1CN([C@@H](C)CO)C(=O)c2cc(NC(=O)c3ccncc3)ccc2O[C@H]1CN(C)Cc1ccncc1 -2.02%
COc1ccc(NC(=O)CN2CCC(C(N)=O)(N3CCCCC3)CC2)cc1 -13.8%
